The results in this text go back to PMC7862700, “An all-to-all approach to the identification of sequence-specific readers for epigenetic DNA modifications on cytosine”.

ETV5, sequence (P41161 whole entry): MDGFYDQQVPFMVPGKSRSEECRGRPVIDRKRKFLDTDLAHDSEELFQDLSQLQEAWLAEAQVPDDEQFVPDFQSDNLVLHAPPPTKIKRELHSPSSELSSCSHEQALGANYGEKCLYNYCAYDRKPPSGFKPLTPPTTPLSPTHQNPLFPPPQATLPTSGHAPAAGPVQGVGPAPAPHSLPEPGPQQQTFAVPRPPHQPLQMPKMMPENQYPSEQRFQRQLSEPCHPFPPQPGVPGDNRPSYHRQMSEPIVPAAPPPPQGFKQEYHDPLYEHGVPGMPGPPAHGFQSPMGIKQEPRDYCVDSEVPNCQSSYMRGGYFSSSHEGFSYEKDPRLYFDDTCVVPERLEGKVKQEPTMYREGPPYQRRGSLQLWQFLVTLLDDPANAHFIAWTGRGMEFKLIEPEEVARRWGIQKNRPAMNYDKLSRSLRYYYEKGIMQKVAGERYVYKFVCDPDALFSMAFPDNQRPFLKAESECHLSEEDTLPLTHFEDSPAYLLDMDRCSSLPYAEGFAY
HSF1, sequence (Q00613 whole entry): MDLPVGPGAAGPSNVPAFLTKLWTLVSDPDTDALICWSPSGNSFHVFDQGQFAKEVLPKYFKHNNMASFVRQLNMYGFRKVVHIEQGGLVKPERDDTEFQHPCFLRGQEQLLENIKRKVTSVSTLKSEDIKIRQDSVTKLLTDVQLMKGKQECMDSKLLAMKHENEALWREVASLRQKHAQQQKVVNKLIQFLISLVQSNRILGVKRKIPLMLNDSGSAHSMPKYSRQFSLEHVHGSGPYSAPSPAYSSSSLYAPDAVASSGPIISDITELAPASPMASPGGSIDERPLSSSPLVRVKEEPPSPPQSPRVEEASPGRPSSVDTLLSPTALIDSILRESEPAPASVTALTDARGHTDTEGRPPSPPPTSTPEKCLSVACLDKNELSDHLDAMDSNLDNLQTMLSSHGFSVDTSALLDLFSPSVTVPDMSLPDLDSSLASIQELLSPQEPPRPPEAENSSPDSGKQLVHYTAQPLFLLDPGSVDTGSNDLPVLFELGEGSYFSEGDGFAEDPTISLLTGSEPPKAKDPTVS

One assay concerns the target T1, FEV (Homo sapiens, UniProt Q99581 1-238).
T1 sequence: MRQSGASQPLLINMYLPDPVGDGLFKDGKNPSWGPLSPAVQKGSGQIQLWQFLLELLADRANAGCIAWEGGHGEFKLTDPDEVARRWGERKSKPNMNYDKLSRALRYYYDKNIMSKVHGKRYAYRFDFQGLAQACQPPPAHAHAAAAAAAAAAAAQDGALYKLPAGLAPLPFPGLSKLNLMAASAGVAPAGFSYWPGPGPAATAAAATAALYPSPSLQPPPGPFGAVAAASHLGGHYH
The assay is described as follows: DAPPL (digital affinity profiling via proximity ligation, sequencing); 10 mM Tris-HCl pH 7.5, 50 mM NaCl, 1 mM DTT, 4% glycerol, room temperature, 30 min; GST-TFs on glutathione beads, 16-mer random dsDNA library, 0.1% formaldehyde crosslink after washing; high values mean tight binding. The note with it: protein: recombinant; tags: N-terminal GST; dsDNA, one strand shown. In outline:
(§1)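 Yeast served to express human transcription factors as GST fusions, which were then captured on glutathione beads and labelled with DNA barcodes. Pooled with a tag-only sample, they were incubated with 200 nmole of a 16-mer random double-stranded DNA library for 30 min at room temperature in Tris/NaCl/DTT/glycerol buffer, washed, crosslinked with 0.1% formaldehyde, ligated by proximity, amplified by PCR and sequenced. Dividing each hexamer's read frequency for a factor by its frequency for the tag-only sample gives the binding signal.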
In the case of TTCCCG, the binding signal is 1.85 fold enrichment (6-mer frequency, TF over GST control).

CTTCCT: the binding signal is 2.94 fold enrichment (6-mer frequency, TF over GST control).

In the case of TTGAAA, the binding signal was 1.13 fold enrichment (6-mer frequency, TF over GST control).

As for TACTCT, the binding signal was 1.33 fold enrichment (6-mer frequency, TF over GST control).

As for TCCTCA, the binding signal was 1.52 fold enrichment (6-mer frequency, TF over GST control).

Take CCTCCC: the binding signal is 1.59 fold enrichment (6-mer frequency, TF over GST control).

Regarding TGGTTT, the binding signal is 1.54 fold enrichment (6-mer frequency, TF over GST control).

Turning to ATGAAC, the binding signal was 1.26 fold enrichment (6-mer frequency, TF over GST control).

For AACCTG, the binding signal is 1.2 fold enrichment (6-mer frequency, TF over GST control).

As to ACAGCT, the binding signal was 1.07 fold enrichment (6-mer frequency, TF over GST control).

In the case of AAATCA, the binding signal is 1.2 fold enrichment (6-mer frequency, TF over GST control).

TGGACT: the binding signal was 1.32 fold enrichment (6-mer frequency, TF over GST control).

As for TGAACT, the binding signal is 1.28 fold enrichment (6-mer frequency, TF over GST control).

For AATCCC, the binding signal was 1.41 fold enrichment (6-mer frequency, TF over GST control).

TAAAGT: the binding signal was 1.1 fold enrichment (6-mer frequency, TF over GST control).

With CCTGGA, the binding signal is 1.27 fold enrichment (6-mer frequency, TF over GST control).

On to AAACCA, for which the binding signal was 1.22 fold enrichment (6-mer frequency, TF over GST control).

In the case of CTGTCT, the binding signal was 1.42 fold enrichment (6-mer frequency, TF over GST control).

GCTCCA: the binding signal was 1.22 fold enrichment (6-mer frequency, TF over GST control).

As to CTTGGG, the binding signal is 1.23 fold enrichment (6-mer frequency, TF over GST control).

As for CTCCTT, the binding signal was 1.75 fold enrichment (6-mer frequency, TF over GST control).

On to CTGTAT, for which the binding signal was 1.34 fold enrichment (6-mer frequency, TF over GST control).

In the case of ATGCTC, the binding signal was 1.39 fold enrichment (6-mer frequency, TF over GST control).

For CTATAT, the binding signal is 1.44 fold enrichment (6-mer frequency, TF over GST control).

On to CTCCAA, for which the binding signal is 1.29 fold enrichment (6-mer frequency, TF over GST control).

Take CTCAAT: the binding signal is 1.23 fold enrichment (6-mer frequency, TF over GST control).

For the sequence CCTAAT, the binding signal is 1.32 fold enrichment (6-mer frequency, TF over GST control).

Regarding CTGGCT, the binding signal was 1.16 fold enrichment (6-mer frequency, TF over GST control).

For TATTTG, the binding signal was 1.39 fold enrichment (6-mer frequency, TF over GST control).

Turning to CTTCGA, the binding signal was 1.35 fold enrichment (6-mer frequency, TF over GST control).

As to ACTATG, the binding signal is 1.21 fold enrichment (6-mer frequency, TF over GST control).

Turning to TAAACT, the binding signal was 1.11 fold enrichment (6-mer frequency, TF over GST control).

As to ATTCAC, the binding signal was 1.23 fold enrichment (6-mer frequency, TF over GST control).

In the case of CTACAC, the binding signal was 1.27 fold enrichment (6-mer frequency, TF over GST control).

For GTATTT, the binding signal is 1.6 fold enrichment (6-mer frequency, TF over GST control).

As for AATTTC, the binding signal was 1.93 fold enrichment (6-mer frequency, TF over GST control).

Take TTTCAC: the binding signal is 1.37 fold enrichment (6-mer frequency, TF over GST control).

Turning to CTCGTC, the binding signal is 1.31 fold enrichment (6-mer frequency, TF over GST control).

Regarding CCTTCT, the binding signal was 1.59 fold enrichment (6-mer frequency, TF over GST control).

TTACGG: the binding signal was 1.22 fold enrichment (6-mer frequency, TF over GST control).

The target of a further assay is ETV5 (Homo sapiens, UniProt P41161 1-510). Described as above. To be noted: protein: recombinant; tags: N-terminal GST; dsDNA, one strand shown. In outline:
as §1
With TTCCCG, the binding signal is 2.08 fold enrichment (6-mer frequency, TF over GST control).

Regarding CTTCCT, the binding signal was 3.4 fold enrichment (6-mer frequency, TF over GST control).

As to TTGAAA, the binding signal is 1.18 fold enrichment (6-mer frequency, TF over GST control).

For TACTCT, the binding signal was 1.45 fold enrichment (6-mer frequency, TF over GST control).

As to TCCTCA, the binding signal is 1.52 fold enrichment (6-mer frequency, TF over GST control).

As for CCTCCC, the binding signal is 1.55 fold enrichment (6-mer frequency, TF over GST control).

For TGGTTT, the binding signal was 1.71 fold enrichment (6-mer frequency, TF over GST control).

With ATGAAC, the binding signal is 1.29 fold enrichment (6-mer frequency, TF over GST control).

For the sequence AACCTG, the binding signal was 1.16 fold enrichment (6-mer frequency, TF over GST control).

As for ACAGCT, the binding signal is 1.02 fold enrichment (6-mer frequency, TF over GST control).

For AAATCA, the binding signal was 1.26 fold enrichment (6-mer frequency, TF over GST control).

Consider TGGACT, for which the binding signal is 1.33 fold enrichment (6-mer frequency, TF over GST control).

On to TGAACT, for which the binding signal is 1.19 fold enrichment (6-mer frequency, TF over GST control).

AATCCC: the binding signal is 1.3 fold enrichment (6-mer frequency, TF over GST control).

Turning to TAAAGT, the binding signal was 1.13 fold enrichment (6-mer frequency, TF over GST control).

As for CCTGGA, the binding signal was 1.47 fold enrichment (6-mer frequency, TF over GST control).

Take AAACCA: the binding signal was 1.15 fold enrichment (6-mer frequency, TF over GST control).

Take CTGTCT: the binding signal is 1.4 fold enrichment (6-mer frequency, TF over GST control).

GCTCCA: the binding signal is 1.23 fold enrichment (6-mer frequency, TF over GST control).

Consider CTTGGG, for which the binding signal was 1.26 fold enrichment (6-mer frequency, TF over GST control).

CTCCTT: the binding signal was 1.62 fold enrichment (6-mer frequency, TF over GST control).

Regarding CTGTAT, the binding signal was 1.35 fold enrichment (6-mer frequency, TF over GST control).

As to ATGCTC, the binding signal was 1.41 fold enrichment (6-mer frequency, TF over GST control).

As to CTATAT, the binding signal is 1.41 fold enrichment (6-mer frequency, TF over GST control).

In the case of CTCCAA, the binding signal is 1.3 fold enrichment (6-mer frequency, TF over GST control).

Regarding CTCAAT, the binding signal was 1.31 fold enrichment (6-mer frequency, TF over GST control).

For the sequence CCTAAT, the binding signal is 1.31 fold enrichment (6-mer frequency, TF over GST control).

With CTGGCT, the binding signal was 1.13 fold enrichment (6-mer frequency, TF over GST control).

For TATTTG, the binding signal is 1.47 fold enrichment (6-mer frequency, TF over GST control).

In the case of CTTCGA, the binding signal is 1.4 fold enrichment (6-mer frequency, TF over GST control).

For the sequence ACTATG, the binding signal is 1.19 fold enrichment (6-mer frequency, TF over GST control).

With TAAACT, the binding signal is 1.23 fold enrichment (6-mer frequency, TF over GST control).

Take ATTCAC: the binding signal is 1.21 fold enrichment (6-mer frequency, TF over GST control).

CTACAC: the binding signal was 1.26 fold enrichment (6-mer frequency, TF over GST control).

With GTATTT, the binding signal was 1.59 fold enrichment (6-mer frequency, TF over GST control).

As for AATTTC, the binding signal is 1.8 fold enrichment (6-mer frequency, TF over GST control).

Regarding TTTCAC, the binding signal is 1.37 fold enrichment (6-mer frequency, TF over GST control).

As for CTCGTC, the binding signal was 1.31 fold enrichment (6-mer frequency, TF over GST control).

Turning to CCTTCT, the binding signal was 1.59 fold enrichment (6-mer frequency, TF over GST control).

With TTACGG, the binding signal was 1.27 fold enrichment (6-mer frequency, TF over GST control).

For the next assay, the target named is HSF1 (Homo sapiens, UniProt Q00613 1-529). The description is as above. The note with it: protein: recombinant; tags: N-terminal GST; chain copies: 3; dsDNA, one strand shown. Put shortly:
as §1
Consider TTCCCG, for which the binding signal is 2.46 fold enrichment (6-mer frequency, TF over GST control).

CTTCCT: the binding signal was 1.4 fold enrichment (6-mer frequency, TF over GST control).

Regarding TTGAAA, the binding signal is 1.24 fold enrichment (6-mer frequency, TF over GST control).

TACTCT: the binding signal is 1.37 fold enrichment (6-mer frequency, TF over GST control).

As for TCCTCA, the binding signal is 1.2 fold enrichment (6-mer frequency, TF over GST control).

For CCTCCC, the binding signal was 1.12 fold enrichment (6-mer frequency, TF over GST control).

With TGGTTT, the binding signal was 1.4 fold enrichment (6-mer frequency, TF over GST control).

On to ATGAAC, for which the binding signal is 1.21 fold enrichment (6-mer frequency, TF over GST control).

Consider AACCTG, for which the binding signal is 1.03 fold enrichment (6-mer frequency, TF over GST control).

For ACAGCT, the binding signal was 1.07 fold enrichment (6-mer frequency, TF over GST control).

For the sequence AAATCA, the binding signal is 1.17 fold enrichment (6-mer frequency, TF over GST control).

With TGGACT, the binding signal is 1.18 fold enrichment (6-mer frequency, TF over GST control).

Consider TGAACT, for which the binding signal is 1.19 fold enrichment (6-mer frequency, TF over GST control).

Turning to AATCCC, the binding signal is 2.47 fold enrichment (6-mer frequency, TF over GST control).

Take TAAAGT: the binding signal was 1.37 fold enrichment (6-mer frequency, TF over GST control).

For the sequence CCTGGA, the binding signal is 1.77 fold enrichment (6-mer frequency, TF over GST control).

AAACCA: the binding signal was 1.09 fold enrichment (6-mer frequency, TF over GST control).

Turning to CTGTCT, the binding signal was 1.22 fold enrichment (6-mer frequency, TF over GST control).

Turning to GCTCCA, the binding signal was 1.16 fold enrichment (6-mer frequency, TF over GST control).

On to CTTGGG, for which the binding signal was 1.12 fold enrichment (6-mer frequency, TF over GST control).

Turning to CTCCTT, the binding signal is 1.61 fold enrichment (6-mer frequency, TF over GST control).

Take CTGTAT: the binding signal was 1.18 fold enrichment (6-mer frequency, TF over GST control).

Consider ATGCTC, for which the binding signal was 1.43 fold enrichment (6-mer frequency, TF over GST control).

As to CTATAT, the binding signal was 1.23 fold enrichment (6-mer frequency, TF over GST control).

On to CTCCAA, for which the binding signal was 1.31 fold enrichment (6-mer frequency, TF over GST control).

As to CTCAAT, the binding signal is 1.17 fold enrichment (6-mer frequency, TF over GST control).

CCTAAT: the binding signal was 1.75 fold enrichment (6-mer frequency, TF over GST control).

For CTGGCT, the binding signal was 1.27 fold enrichment (6-mer frequency, TF over GST control).

With TATTTG, the binding signal was 1.43 fold enrichment (6-mer frequency, TF over GST control).

Consider CTTCGA, for which the binding signal is 2.52 fold enrichment (6-mer frequency, TF over GST control).

With ACTATG, the binding signal is 1.09 fold enrichment (6-mer frequency, TF over GST control).

Regarding TAAACT, the binding signal was 1.3 fold enrichment (6-mer frequency, TF over GST control).

As to ATTCAC, the binding signal was 1.13 fold enrichment (6-mer frequency, TF over GST control).

For the sequence CTACAC, the binding signal was 1.11 fold enrichment (6-mer frequency, TF over GST control).

As to GTATTT, the binding signal is 1.5 fold enrichment (6-mer frequency, TF over GST control).

Consider AATTTC, for which the binding signal is 1.89 fold enrichment (6-mer frequency, TF over GST control).

As to TTTCAC, the binding signal is 1.23 fold enrichment (6-mer frequency, TF over GST control).

Consider CTCGTC, for which the binding signal was 1.22 fold enrichment (6-mer frequency, TF over GST control).

With CCTTCT, the binding signal was 2.98 fold enrichment (6-mer frequency, TF over GST control).

TTACGG: the binding signal was 1.43 fold enrichment (6-mer frequency, TF over GST control).
